The structures appear in SMILES notation. Where “and” joins values, the source holds several entries; their conditions need not be identical. Identical values can stand only once. Calls of active or inactive are those of the source. Unless noted, the rule behind the calls is not given here.

From PubChem BioAssay come the findings set out here.

Assay [1] deals with Aerobactin synthetase IucA (Klebsiella pneumoniae, hypervirulent). Description: IucA enzyme inhibition, biochemical, LOPAC library, absorbance readout (AID 1346212).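 Note: 100% = no compound wells and 0% = no enzyme wells.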 The following applies: IucA enzyme assay, absorbance (OD) readout; stronger effect = lower value;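 tested at 8 µM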.
Assay [2] is described as follows: phospholipid biosynthesis inhibitors in animal cells, primary screen, cell-based, LOPAC library, screen 4 (AID 1347384). The following applies: phospholipid biosynthesis inhibition screen, at 10 µM.
Assay [3] in a line: liver-stage malaria parasite growth inhibition, primary screen, cell-based, HepG2, luciferase luminescence, HepG2 viability (AID 624349; in the data active = parasite load remaining mostly below about 12%, no sharp cut-off; inactive = mostly above about 10%;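 note: 100% = mean of DMSO negative control wells on the same plate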). Particulars: P. berghei liver stage in HepG2, luciferase luminescence, concentration not given here; parasite load remaining: stronger effect = lower value; viability: measured here: HepG2 viability without parasites.
Assay [4] has as its system Hepatitis C virus NS3 helicase. Briefly: HCV NS3 helicase inhibitors, primary screen, biochemical, fluorescence polarization, LOPAC1280 library (AID 687035; in the data active = inhibition above about 37%). Particulars: Purified HCV NS3 helicase, Cy5-dT15 ssDNA binding fluorescence polarization; stronger effect = higher value; concentration not given here. On the technique in general: Polarisation of emitted light reports the rotation of a fluorescent probe.

Assay [5] can be described thus: Cy5 fluorescence quenching or enhancement artefacts, artefact control for HCV NS3 helicase inhibitor project, biochemical, LOPAC1280 (AID 687037). Particulars: Cy5-DNA-NS3h complex fluorescence interference counterscreen. In general terms: Counterscreens check selectivity or assay interference.
Assay [6] can be described thus: sensitizers of A549 cells to miR-34 induction, primary screen, imaging, A549 dox-inducible miR-34, nuclei and caspase counts (AID 1347080;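 active = compounds whose cell count with miR-34 switched on is under 0.7 times the count with it off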). The following applies: A549 miR-34 inducible, Hoechst nuclei count, 48 h.
Assay [7] in a line: viability rescue of complex I mutant cybrids, primary screen, cell-based, galactose medium, ATP luminescence (AID 1645843;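 active = z-score of at least 1.8 in each of two replicates, scored against plate mean and spread of sample wells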;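 note: positive z means more ATP and so rescue of galactose-driven cybrid death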). The following applies: complex I mutant cybrid cells, 72 h, stronger effect = higher value.
A short description of assay [8]: circadian clock period modulators, cell-based, LOPAC library, luminescence reporter (AID 2774).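 Note: values are relative to mean of DMSO wells on each plate.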 Particulars: circadian reporter cells, at 7 µM, actives lie on both sides.
A short description of assay [9]: hESC survival regulators, cell-based (AID 493140).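 Note: cells exposed to compounds for four days before counting.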 Particulars: human embryonic stem cell survival screen; stronger effect = higher value.
The nature of assay [10]: survival rescue of mitochondrial mutant cells in low glucose, primary screen, MELAS cybrids, Rieske KO mouse fibroblasts, CellTiter-Glo (AID 1508586;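 active = mean z-score across replicates of 1.96 or higher in either the MELAS or the Rieske mutant cell line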;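 note: z relative to plate mean and SD of compound and empty wells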). On the technique in general: Cellular ATP, detected with luciferase, serves as a proxy for viable cell number.
The mark [11] stands for this setting: measured here: relative caspase fold change +Dox/-Dox.
Where [12] appears, read: measured here: total cells with miR-34 induction, stronger effect = lower value.
Where [13] appears, read: measured here: total cells without miR-34 induction.

For orientation: remaining activity means the signal under treatment as a percentage of the control signal. With `CC(C)(O)[C@@H]1C2OC(=O)C1[C@]1(O)C[C@H]3O[C@]34C(=O)O[C@H]2[C@]14C` (stereo partly drawn) (tested in a mixture with another compound), in assay [1], the remaining activity was 128% (inactive). For the same compound, the outcome in assay [2] was inactive.
Usually viability stands for a read-out of living cells in per cent, often relative to untreated cells. As a reminder, the inhibition is the change of the read-out against control, counted positive when it falls. Turning to `O=[N+]([O-])/C=C/c1ccc2c(c1)OCO2`, in assay [3], the parasite load remaining was 42.5% (inactive). Moreover, the viability in assay [3] was found to be 65.7%. Moreover, in [4], the inhibition is -1% (inactive). Moreover, the fluorescence ratio (interference) in assay [5] is 1 (inactive). In addition, the remaining activity in assay [1] was 107% (inactive). Further, the results for the fold change in assay [6] (stronger effect = lower value) and in assay [6] (setting [11]) were 1.45 (inactive) and 0.546, respectively. For the same compound, the results for the cell count in [6] (setting [12]) and in assay [6] (setting [13]) were 2000 and 1380, respectively. The call in assay [2] was inactive. For the same compound, the z-score in [7] is -0.995 (inactive).
Take `c1ccc(C2(c3ccccc3)CC2C2=NCCN2)cc1` (stereo not drawn): in assay [4], the inhibition was -3% (inactive). Further, the fluorescence ratio (interference) in assay [5] is 0.9 (inactive). For the same compound, the remaining activity in assay [1] is 115% (inactive). Moreover, the fold change in [6] (stronger effect = lower value, cell number ratio, induced over uninduced) is 1.07 (inactive); in [6] (setting [11]) it was 1.35. Moreover, the cell count in [6] (setting [12]) is 11300; in assay [6] (setting [13]), 10600. For the same compound, the outcome in assay [2] was inactive. Also, the z-score in [7] was 0.18 (inactive).
Consider `O=C(O)C1C2CCC(O2)C1C(=O)O` (stereo not drawn), for which the period change in assay [8] was 0.03 h (inactive). The survival in assay [9] was 66 (inactive). The remaining activity in assay [1] was 81.7% (inactive).
On to `CCCN(CCC)[C@@H]1CCc2c(F)ccc(O)c2C1`, for which the period change in assay [8] is -0.015 h (inactive). The remaining activity in assay [1] is 110% (inactive).
`C=CCN1CCc2cccc3c2[C@H]1Cc1ccc(O)c(O)c1-3`: the period change in assay [8] is 0.185 h (inactive). The inhibition in [4] was -3% (inactive). Further, the fluorescence ratio (interference) in [5] was 1.1 (inactive). The remaining activity in assay [1] is 110% (inactive).
As to `CCCCCCC(C)(C)c1ccc([C@@H]2C[C@H](O)CC[C@H]2CCCO)c(O)c1`, the period change in assay [8] was 0.01 h (inactive). For the same compound, the inhibition in assay [4] is -4% (inactive). For the same compound, the fluorescence ratio (interference) in assay [5] was 1 (inactive). Further, the remaining activity in assay [1] was 106% (inactive). Besides, the fold change was 0.915 (inactive) in assay [6] (stronger effect = lower value) and 0.979 in assay [6] (setting [11]). Also, the figures for the cell count in assay [6] (setting [12]) and in assay [6] (setting [13]) were 5170 and 5640, respectively.
On to `CNC(=O)OCC[N+](C)(C)C`, for which the period change in [8] is -0.01 h (inactive). For the same compound, the remaining activity in [1] is 109% (inactive).
For the compound `CCCN(CCC)CCc1c[nH]c2ccc(C(N)=O)cc12`, the period change in assay [8] was 0.085 h (inactive). In assay [4], the inhibition is 0% (inactive). The fluorescence ratio (interference) in [5] was 1.1 (inactive). Further, in assay [1], the remaining activity was 109% (inactive).
For `C[N+]1(C)C2CC(OC(=O)[C@H](CO)c3ccccc3)CC1C1OC12` (stereo partly drawn), the period change in assay [8] was -0.095 hour (inactive) and 0.155 hour (inactive). Besides, the inhibition in assay [4] is -1% (inactive) and 0% (inactive). Besides, in [5], the fluorescence ratio (interference) is 1 (inactive). Further, the remaining activity in assay [1] is 96.4% (inactive). The fold change in [6] (stronger effect = lower value) was 0.984 (inactive) and 1.04 (inactive); in [6] (setting [11]), 0.938 and 1.11. For the same compound, the cell count in assay [6] (setting [12]) is 10100 and 9050; in [6] (setting [13]), 10300 and 8720. For the same compound, the z-score in assay [7] is 0.475 (inactive) and 0.45 (inactive).
Turning to `Nc1ncnc2c1ncn2[C@@H]1O[C@H](COP(=O)(O)CP(=O)(O)OP(=O)(O)O)[C@H](O)C1O` (stereo partly drawn), the period change in assay [8] is 0.01 h (inactive). Besides, the inhibition in assay [4] is -1% (inactive). In addition, the fluorescence ratio (interference) in assay [5] was 1 (inactive). For the same compound, the remaining activity in [1] was 111% (inactive). Moreover, the fold change in assay [6] (stronger effect = lower value) was 1.06 (inactive); in [6] (setting [11]), 0.784. For the same compound, the cell count in assay [6] (setting [12]) was 11200; in [6] (setting [13]), 10600. In assay [7], the z-score is 2.36 (active).
On to `Oc1ccc2c3c1O[C@H]1c4[nH]c5ccccc5c4C[C@@]4(O)[C@@H](C2)N(CC2CC2)CC[C@]314`, for which, in assay [3], the parasite load remaining was 47.8% (inactive). The compound further showed a viability in assay [3] of 98.5%. For the same compound, in assay [1], the remaining activity is 108% (inactive). Besides, the results for the fold change in assay [6] (stronger effect = lower value) and in [6] (setting [11]) were 0.934 (inactive) and 1.1, respectively. Moreover, the figures for the cell count in assay [6] (setting [12]) and in [6] (setting [13]) were 8700 and 9320, respectively. Further, the z-score in assay [10] (MELAS cybrid survival, CellTiter-Glo 48 h, stronger effect = higher value) was 0.24 (inactive); in assay [10] (Rieske KO mouse fibroblast survival, CellTiter-Glo 72 h) it was 0.662; in [7] it was -0.405 (inactive).
